Measured values taken from PubChem BioAssay (Tox21).
Records with an inconclusive call do not appear. The source made the active and inactive calls. Unless noted, calls come from the whole dose curve; as a rule, active = well fitted curve in the direction sought with a large enough effect in the repeat runs; inconclusive = weak or mixed curves; inactive = no such curve, though single readings can be large; an effect the other way counts as inactive or inconclusive.

Tests used:
[1] = qHTS RealTime-Glo MT Cell Viability Assay in HEK293 cells - 24 hour (AID 1224886); note: top concentration of the series differs between compounds; nearly all actives have a fitted effect of over 50% in size
In short: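 HEK293 cells were seeded at 600 cells/well together with NanoLuc luciferase and cell-permeant prosubstrate, preincubated 5 h at 37 C/5% CO2, then given compound in DMSO by pintool. Luminescence from viable-cell prosubstrate reduction was read repeatedly over 40 h.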

[2] = qHTS RealTime-Glo MT Cell Viability Assay in HEK293 cells - 8 hour (AID 1224887); note: top concentration of the series differs between compounds; nearly all actives have a fitted effect of over 50% in size
In short: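 Real-time viability in HEK293: signal arises when living cells convert a prosubstrate for NanoLuc in the medium, so luminescence tracks viable cell number. Compound (23 nL, DMSO) added 5 h post-seeding; kinetic reads at 0–40 h, 37 C.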

[3] = A CellTox Green Cytotoxicity Assay to monitor cytotoxicity in HEK293 cells - 16 hour (AID 1224888); note: nearly all actives have a fitted effect of over 35% in size
In short: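 Cells (HEK293, 600/well) and dye reagent are dispensed together. After 5 h at 37 C, 23 nL compound is pinned in. Plates stay at 37 C for 40 h with fluorescence read at 0h, 8h, 16h, 24h, 32h and 40h.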

[4] = A CellTox Green Cytotoxicity Assay to monitor cytotoxicity in HepG2 cells - 8 hour (AID 1224890); note: nearly all actives have a fitted effect of over 45% in size
In short: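 Cells and non-lytic dye reagent are dispensed together (600 HepG2 cells/well) and incubated 5 h before DMSO compound transfer. Kinetic fluorescence is then recorded in the same wells during 40 h at 37 C.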

[5] = qHTS assay to identify small molecule antagonists of the estrogen receptor alpha (ER-alpha) signaling pathway using the BG1 cell line in the presence of 0.1 nM 17-beta-estradiol - cell viability counter screen (AID 1259241); note: nearly all actives have a fitted effect of over 40% in size
In short: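 VM7Luc4E2 cells (endogenous full-length ER-alpha, 4xERE-luciferase), cultured 5 days in charcoal-stripped serum, exposed to compounds with 0.1 nM 17beta-estradiol (final) for 22 hr at 37C. Viability read in same wells as live-cell protease fluorescence after 30 min.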

[6] = qHTS assay to identify small molecule antagonists of the androgen receptor (AR) signaling pathway using the MDA cell line in the presence of 0.5 nM R1881 - cell viability counter screen (AID 1259242); note: nearly all actives have a fitted effect of over 45% in size
In short: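 Steps: plate MDA-kb2 cells, rest 5 hr at 37C without CO2; pin in compounds in DMSO; add R1881 to 0.5 nM final; incubate 16 hr; add CellTiter-Fluor, 30 min; read fluorescence.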

[7] = qHTS assay to identify small molecule HDAC inhibitors (AID 1259364);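 note: wild-type HCT-116 cells with endogenous class I/II HDAC activity; top concentration of the series differs between compounds; nearly all actives have a fitted effect of over 45% in size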
In short: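 Cells (HCT-116, wild type) are seeded at 1,500 per well, incubated overnight, treated with compound in DMSO for 2 hr, then developed with HDAC-Glo I/II reagent for 30 min at room temperature.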

[8] = qHTS assay to identify small molecule HDAC inhibitors - cell viability counter screen (AID 1259365); note: series mostly up to about 92 µM; nearly all actives have a fitted effect of over 50% in size
In short: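 Wild-type HCT-116 cells, 1,500/well, cultured overnight, then compound-treated 2 h at 37 C. Viability measured as ATP luminescence with CellTiter-Glo after 30 min at room temperature.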

[9] = qHTS assay to identify small molecule agonists of the sonic hedgehog signaling (Shh) pathway - cell viability counter screen (AID 1259366); note: nearly all actives have a fitted effect of over 50% in size
In short: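 NIH/3T3-derived Gli1-Luc reporter cells, 2,000 per well, received compound after 4 h and were treated about 23 h at 37C. Viability measured in the same wells by CellTiter-Fluor fluorescence after 1 h.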

[10] = qHTS assay to identify small molecule antagonists of the sonic hedgehog signaling (Shh) pathway - cell viability counter screen (AID 1259367); note: nearly all actives have a fitted effect of over 55% in size
In short: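 CellTiter-Fluor signal in conditioned medium-stimulated 3T3 Gli1-Luc cells, 23 hr compound exposure, 37C.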

[11] = qHTS assay to identify small molecule agonists of the sonic hedgehog signaling (Shh) pathway (AID 1259368; calls by dose curve;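 note: NIH/3T3-derived 3T3Gli1-Luc cells carrying a stable Gli1-driven firefly luciferase reporter; series mostly up to about 92 µM; nearly all actives have a fitted effect of over 15% in size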)
In short: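 Cells of a mouse NIH/3T3 clone stably expressing luciferase under the Gli1 transcriptional response element are exposed to test chemicals for 24 hr at 37 C. Pathway activation is detected as a rise in luminescence.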

[12] = qHTS assay to identify small molecule antagonists of the sonic hedgehog signaling (Shh) pathway (AID 1259369; calls by dose curve; note: nearly all actives have a fitted effect of over 45% in size)
In short: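 Cells are plated and held 4hr at 37 C, compounds (DMSO) are pinned in, conditioned medium is added to stimulate the pathway, and after 24hr luciferase reagent is added for 30min before luminescence is read.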

[13] = target: Estrogen receptor beta (Homo sapiens) (UniProt Q92731); test: qHTS assay to identify small molecule agonists of the estrogen receptor beta (ER-beta) signaling pathway (AID 1259377; active = well fitted activation curve with a large enough effect in the signal ratio in the repeat runs, not every such curve was filed as active; the % refers to the signal ratio)
Chain of Estrogen receptor beta (Homo sapiens) (Q92731 whole entry, looked up): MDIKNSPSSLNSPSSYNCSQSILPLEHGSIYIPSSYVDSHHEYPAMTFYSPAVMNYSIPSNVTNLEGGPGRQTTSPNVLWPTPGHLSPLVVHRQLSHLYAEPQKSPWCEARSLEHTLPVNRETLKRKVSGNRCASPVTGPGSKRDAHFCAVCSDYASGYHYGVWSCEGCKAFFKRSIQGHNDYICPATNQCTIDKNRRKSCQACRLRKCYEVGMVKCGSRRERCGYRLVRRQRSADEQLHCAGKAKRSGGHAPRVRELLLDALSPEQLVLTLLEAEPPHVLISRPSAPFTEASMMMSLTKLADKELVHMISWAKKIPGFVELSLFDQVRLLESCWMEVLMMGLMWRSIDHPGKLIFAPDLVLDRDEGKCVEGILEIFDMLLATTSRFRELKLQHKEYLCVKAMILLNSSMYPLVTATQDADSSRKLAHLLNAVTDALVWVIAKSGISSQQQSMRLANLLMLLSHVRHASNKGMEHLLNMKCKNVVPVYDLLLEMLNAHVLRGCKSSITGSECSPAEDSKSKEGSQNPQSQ
In short: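 ER-beta-UAS-bla HEK293T cells in medium with 2% charcoal-stripped FBS were exposed to compounds for 16 h at 37C. Beta-lactamase reporter activity was read as fluorescence after 2 h with LiveBLAzer B/G FRET substrate at room temperature.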

[14] = qHTS assay to identify small molecule agonists of the androgen receptor (AR) signaling pathway in the presence of an antagonist - cell viability counter screen (AID 1259379);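 note: MDA-kb2 human breast cancer cells carrying an MMTV luciferase reporter; series mostly up to about 92 µM; nearly all actives have a fitted effect of over 25% in size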
In short: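 Cytotoxicity is assessed by CellTiter-Fluor in MDA-kb2 cells carrying an MMTV-driven luciferase reporter. Cells receive 3.0uM nilutamide plus compounds at 15 concentrations and incubate 16 hr at 37C without CO2 before fluorescence reading.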

[15] = qHTS assay to identify small molecule phospholipidosis (PLD) inducers (AID 1259344; active = well fitted curve in the direction sought with a large enough effect; an effect the other way counts as inactive or inconclusive)
In short: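 Accumulated phospholipid, stained red by LipidTOX during 24 h compound treatment of HepG2 cells at 37 C, is quantified from images as pit number and intensity, normalised per cell using Hoechst-stained nuclei.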

[16] = qHTS assay to identify small molecule agonists of the estrogen receptor beta (ER-beta) signaling pathway - cell viability counter screen (AID 1259380); note: nearly all actives have a fitted effect of over 30% in size
In short: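 Cytotoxicity is measured in parallel with the reporter screen: after 16 hr compound exposure at 37C and a 2 hr LiveBLAzer step, CellTiter-Glo is added to the same ER-beta-UAS-bla HEK293T wells and luminescence read after 30 min.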

[17] = target: Estrogen receptor beta (Homo sapiens) (UniProt Q92731); test: qHTS assay to identify small molecule antagonists of the estrogen receptor beta (ER-beta) signaling pathway (AID 1259378; active = well fitted inhibition curve with a large enough effect in the signal ratio in the repeat runs, not every such curve was filed as active; the % refers to the signal ratio)
In short: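 Antagonist mode: compounds added to beta-lactamase reporter HEK293T ER-beta-UAS cells stimulated with E2 (1nM final), 16 hr at 37C. LiveBLAzer B/G FRET substrate, 2 hours room temperature, fluorescence read-out.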

[18] = target: Estrogen receptor (Homo sapiens) (UniProt P03372); test: qHTS assay to identify small molecule antagonists of the estrogen receptor alpha (ER-alpha) signaling pathway using the BG1 cell line in the presence of 0.1 nM 17-beta-estradiol (AID 1259244); note: nearly all actives have a fitted effect of over 50% in size
Chain of Estrogen receptor (Homo sapiens) (P03372 whole entry, looked up): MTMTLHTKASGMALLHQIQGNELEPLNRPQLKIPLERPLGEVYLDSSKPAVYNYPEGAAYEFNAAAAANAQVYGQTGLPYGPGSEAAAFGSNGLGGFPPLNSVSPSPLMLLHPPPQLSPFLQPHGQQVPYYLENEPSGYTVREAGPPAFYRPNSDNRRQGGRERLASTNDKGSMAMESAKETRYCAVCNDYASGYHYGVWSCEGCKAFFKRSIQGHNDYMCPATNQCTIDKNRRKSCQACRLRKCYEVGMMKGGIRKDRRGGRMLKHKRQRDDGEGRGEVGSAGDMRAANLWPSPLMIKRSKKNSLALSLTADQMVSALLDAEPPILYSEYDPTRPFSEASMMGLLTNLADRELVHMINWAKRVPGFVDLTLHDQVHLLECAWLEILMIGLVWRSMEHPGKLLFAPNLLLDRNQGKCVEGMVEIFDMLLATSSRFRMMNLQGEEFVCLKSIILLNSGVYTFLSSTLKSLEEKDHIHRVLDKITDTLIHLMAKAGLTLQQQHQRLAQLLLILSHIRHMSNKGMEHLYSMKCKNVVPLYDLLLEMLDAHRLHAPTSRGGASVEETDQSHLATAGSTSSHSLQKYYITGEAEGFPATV
In short: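 Antagonist mode: compounds in DMSO are pinned onto VM7Luc4E2 reporter cells, 0.1 nM final 17beta-estradiol is added, and after 22 h at 37C luciferase luminescence is measured with ONE-Glo.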

[19] = target: Androgen receptor (Homo sapiens) (UniProt P10275); test: qHTS assay to identify small molecule antagonists of the androgen receptor (AR) signaling pathway using the MDA cell line in the presence of 0.5 nM R1881 (AID 1259243); note: nearly all actives have a fitted effect of over 50% in size
Chain of Androgen receptor (Homo sapiens) (P10275 whole entry, looked up): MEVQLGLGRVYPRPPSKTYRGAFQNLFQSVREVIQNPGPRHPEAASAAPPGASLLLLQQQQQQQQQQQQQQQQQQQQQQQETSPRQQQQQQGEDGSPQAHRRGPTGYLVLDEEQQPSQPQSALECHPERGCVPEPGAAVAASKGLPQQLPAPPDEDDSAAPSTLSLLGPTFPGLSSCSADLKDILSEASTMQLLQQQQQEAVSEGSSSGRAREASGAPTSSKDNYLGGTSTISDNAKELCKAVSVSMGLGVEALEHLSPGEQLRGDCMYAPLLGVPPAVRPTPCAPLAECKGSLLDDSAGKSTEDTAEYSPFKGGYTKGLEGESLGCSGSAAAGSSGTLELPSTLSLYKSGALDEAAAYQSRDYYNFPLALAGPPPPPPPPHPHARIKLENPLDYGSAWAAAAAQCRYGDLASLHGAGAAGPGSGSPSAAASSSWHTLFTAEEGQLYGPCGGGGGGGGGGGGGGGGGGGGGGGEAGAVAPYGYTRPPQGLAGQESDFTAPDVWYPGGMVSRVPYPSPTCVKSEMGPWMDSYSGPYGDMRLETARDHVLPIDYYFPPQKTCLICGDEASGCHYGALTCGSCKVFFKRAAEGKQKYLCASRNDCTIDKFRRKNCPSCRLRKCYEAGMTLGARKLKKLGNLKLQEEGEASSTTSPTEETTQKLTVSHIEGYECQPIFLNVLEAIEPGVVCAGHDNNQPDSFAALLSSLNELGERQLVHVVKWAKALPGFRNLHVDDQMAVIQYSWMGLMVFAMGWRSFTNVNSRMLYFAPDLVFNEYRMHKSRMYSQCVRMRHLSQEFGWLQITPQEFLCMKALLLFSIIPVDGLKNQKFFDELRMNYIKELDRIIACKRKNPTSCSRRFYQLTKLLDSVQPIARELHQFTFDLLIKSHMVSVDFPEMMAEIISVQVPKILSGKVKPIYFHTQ
In short: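 Stably transfected MDA-kb2 cells express luciferase from an MMTV promoter bearing both AR and GR response elements. Compounds plus 0.5 nM R1881 (final) were incubated 16 hr at 37C without CO2, then luminescence measured.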

[20] = qHTS RealTime-Glo MT Cell Viability Assay in HepG2 cells - 0 hour (AID 1224889); note: nearly all actives have a fitted effect of over 50% in size
In short: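 HepG2 cells were seeded at 600 cells/well together with NanoLuc luciferase and a cell-permeant prosubstrate, preincubated 5 h at 37 C/5% CO2, then pin-dosed with compounds in DMSO. Nonlytic luminescence from viable cells was read at each time point.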
% is set by controls: 0 for no effect and ±100 for the full control effect.

Cc1ccc2c(c1)c1c3n2CCNC3CCC1 (centres undefined)
inactive: Potency [1] | Potency [2] | Potency [3] | Potency [4] | Potency [5] | Potency [6] | Potency [7] | outcome [8] | Potency [9] | Potency [10] | outcome [11] | Potency [12] | Potency [13] | Potency [14]

CNCc1ccccc1
inactive: Potency [1] | Potency [2] | Potency [3] | Potency [4] | Potency [5] | Potency [6] | outcome [15] | Potency [7] | outcome [8] | Potency [9] | Potency [10] | outcome [11] | Potency [14] | outcome [16]

NC(=O)C1(N2CCCCC2)CCN(CCCC(=O)c2ccc(F)cc2)CC1
inactive: Potency [1] | Potency [2] | Potency [3] | Potency [4] | Potency [5] | Potency [6] | outcome [15] | Potency [7] | outcome [8] | Potency [9] | Potency [10] | outcome [11] | Potency [12] | Potency [14] | outcome [16]

O=C(c1ccc2c(c1)C(=O)OC2=O)c1ccc2c(c1)C(=O)OC2=O
inactive: Potency [1] | Potency [2] | Potency [3] | Potency [4] | Potency [5] | Potency [6] | Potency [7] | outcome [8] | Potency [9] | Potency [10] | outcome [11] | Potency [12] | Potency [13] | outcome [17] | Potency [14] | outcome [16]

CCOC(=O)CC#N
inactive: Potency [1] | Potency [2] | Potency [3] | Potency [4] | Potency [5] | Potency [6] | Potency [18] | Potency [7] | outcome [8] | Potency [9] | Potency [10] | Potency [12] | Potency [13] | Potency [14] | outcome [16]

CCCCCCCCCCCCCCCCI
inactive: activity change, negative = cytotoxicity [1] -7.78% [at 15.8 µM] | activity change, negative = cytotoxicity [2] -0.789% [at 15.8 µM] | activity change [3] -4.25% [at 15.8 µM, active compounds read high] | cytotoxicity increase [4] -10.7% [at 15.8 µM] | activity change, negative = cytotoxicity [5] 7.96% [at 19 µM] | viability change, negative = cytotoxic [6] 2.57% [at 19 µM] | outcome [19] | activity change, negative = inhibition [7] 1.82% [at 19 µM] | activity change, negative = cytotoxicity [8] -1.08% [at 19 µM] | viability change, negative = cytotoxic [9] 5% [at 19 µM] | viability change, negative = cytotoxic [10] -1.6% [at 19 µM] | activity change [11] -0.0263% [at 18.9 µM] | activation [13] 0.348% [at 19 µM] | activity, negative = inhibition [17] 2.97% [at 19 µM] | activity change, negative = cytotoxicity [14] -1.43% [at 19 µM] | activity change, negative = cytotoxicity [16] -6.04% [at 19 µM]

Cc1ccc(S(=O)(=O)NC(=O)NC2CCCCCCC2)cc1
inactive: Potency [1] | Potency [2] | Potency [3] | Potency [4] | Potency [5] | Potency [6] | outcome [15] | Potency [7] | outcome [8] | Potency [9] | Potency [10] | outcome [11] | Potency [13] | outcome [17] | Potency [14] | outcome [16]

Nc1ccc(S(=O)(=O)Nc2ccccn2)cc1
inactive: Potency [1] | Potency [2] | Potency [3] | Potency [4] | Potency [5] | Potency [6] | outcome [19] | outcome [15] | Potency [7] | outcome [8] | Potency [9] | Potency [12] | Potency [13] | outcome [17] | Potency [14] | outcome [16]

CCC1Nc2cc(Cl)c(S(N)(=O)=O)cc2S(=O)(=O)N1 (centres undefined)
inactive: Potency [1] | Potency [2] | Potency [3] | Potency [4] | Potency [5] | Potency [6] | outcome [15] | Potency [7] | outcome [8] | Potency [9] | Potency [13] | outcome [17] | Potency [14] | outcome [16]

CC(=O)/C=C/c1ccco1
inactive: Potency [1] | Potency [2] | Potency [3] | Potency [4] | Potency [5] | Potency [6] | Potency [18] | Potency [7] | outcome [8] | Potency [9] | outcome [11] | Potency [14] | outcome [16]

COCCOCCOCCOC
inactive: Potency [1] | Potency [2] | Potency [3] | Potency [20] | Potency [5] | Potency [6] | Potency [7] | outcome [8] | Potency [9] | Potency [10] | Potency [12] | Potency [13] | Potency [14] | outcome [16]

CO[Si](CCCS)(OC)OC
inactive: Potency [1] | Potency [2] | Potency [3] | Potency [4] | Potency [5] | Potency [6] | Potency [18] | Potency [7] | outcome [8] | Potency [9] | Potency [10] | outcome [11] | Potency [12] | Potency [13] | outcome [17] | Potency [14] | outcome [16]

NS(=O)(=O)c1cc2c(cc1Cl)NC(C(Cl)Cl)NS2(=O)=O (centres undefined)
inactive: Potency [1] | Potency [2] | Potency [3] | Potency [4] | Potency [5] | Potency [6] | outcome [15] | Potency [7] | outcome [8] | Potency [9] | Potency [10] | outcome [11] | Potency [12] | Potency [13] | Potency [14] | outcome [16]

C=CCOC(=O)c1ccc(C(=O)OCC=C)c(C(=O)OCC=C)c1
inactive: Potency [1] | Potency [2] | Potency [3] | Potency [5] | Potency [6] | Potency [18] | Potency [7] | outcome [8] | Potency [9] | Potency [10] | outcome [11] | Potency [12] | Potency [13] | Potency [14] | outcome [16]

NS(=O)(=O)c1ccccc1OC(F)(F)F
inactive: Potency [2] | Potency [3] | Potency [4] | Potency [5] | Potency [6] | Potency [7] | outcome [8] | Potency [9] | Potency [10] | outcome [11] | Potency [12] | Potency [13] | outcome [17] | Potency [14] | outcome [16]

CCCO
inactive: Potency [3] | Potency [20] | Potency [4] | Potency [5] | Potency [6] | Potency [18] | Potency [7] | outcome [8] | Potency [9] | Potency [10] | Potency [12] | Potency [13] | outcome [17] | Potency [14] | outcome [16]

CN(C1CCCCC1)S(=O)(=O)c1ccccc1N
inactive: Potency [2] | Potency [3] | Potency [20] | Potency [4] | Potency [5] | Potency [6] | Potency [7] | outcome [8] | Potency [9] | Potency [10] | Potency [13] | Potency [14] | outcome [16]
